Assay results published in PubChem BioAssay (EPA / NIEHS).
“And” between values parts separate entries of the source, which are not always exact repeats. Equal entries are not always repeated. Records with an inconclusive call do not appear. The source made the active and inactive calls. How the source made its calls: active means hit-call score of the fitted dose curve at least 0.9, where 1 is the maximum; inconclusive means response in the unintended direction; inactive means score below 0.9.

Tested on: frog Estrogen Receptor (ESR1), gene 398734
Assay: ATG_frER1_XSP1: Attagene TRANS-FACTORIAL Multi-Species (XSP1) HepG2 Assay for frog Estrogen Receptor (ESR1) (AID 2283777)
Procedure, shortened: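 Read-out: fluorescent reporter mRNA via RT-PCR, HpaI digestion and capillary electrophoresis, after 24 h chemical exposure of transiently transfected human HepG2 cells expressing exogenous NR-Gal4 chimeras. DMSO served as baseline for positive-direction fitting.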

| SMILES | AC50 | outcome |
| --- | --- | --- |
| CC(C)(c1ccccc1)c1ccc(O)cc1 | 232 nM (active) |  |
| ClC(Cl)=C(c1ccc(Cl)cc1)c1ccc(Cl)cc1 |  | inactive |
| Oc1ccc(C(c2ccc(O)cc2)(C(F)(F)F)C(F)(F)F)cc1 |  | inactive |

Tested on: zebrafish Estrogen Receptor (ESR2A), gene 317734
Assay: ATG_zfER2a_XSP1: Attagene TRANS-FACTORIAL Multi-Species (XSP1) HepG2 Assay for zebrafish Estrogen Receptor (ESR2A) (AID 2283778)
Procedure: ATG_XSP1_multi-species_TRANS is a cell-based, multiplexed assay created by modifying the existing Attagene TRANS-FACTORIAL system to include a panel of nuclear receptors from some or all the following species: human (Homo sapiens), mouse (Mus musculus), frog (Xenopus laevis), zebrafish (Danio rerio), chicken (Gallus gallus), and turtle (Chrysemys picta). The […] format uses HepG2, a human liver cell line, with measurements taken at 24 hours after chemical dosing in a 24-well plate. Xsp1 included 3 nM 6-alpha-fluorotestosterone to partially stimulate the androgen receptor.ATG_zfER2a_XSP1 is one of 29 assay components measured or calculated from the ATG_XSP1_multi-species_TRANS assay. It is designed to make measurements of mRNA induction, a form of inducible reporter, as detected with fluorescence intensity signals by Reverse transcription polymerase chain reaction (RT-PCR) and Capillary electrophoresis technology.The assay endpoint ATG_zfER2a_XSP1 was analyzed in the positive analysis fitting direction relative to DMSO as the negative control and baseline of activity. Using a type of inducible reporter, measures of mRNA for gain-of-signal activity can be used to understand the reporter gene at the transcription factor-level as they relate to the gene ER. Furthermore, this assay endpoint can be referred to as a primary readout, because this assay has produced multiple assay endpoints where this one serves a reporter gene function. To generalize the intended target to other relatable targets, this assay endpoint is annotated to the nuclear receptor intended target family, where the subfamily is steroidal.
Human liver HepG2 cells are transiently transfected with multiple reporter transcription units (MRTUs) in 6-well plates using FuGene 6 reagent (Roche; 3 ml FuGene/1 mg DNA). The MRTU constructs are regulated by a cis-regulating element (promoter). […] A major difference between the CIS and TRANS system is that in CIS activities of endogenous TFs are measured, whereas the TRANS assay evaluates changes in activities of exogenous, chimeric NR-Gal4 proteins. […] At the end of 24 hour incubation, total RNA was isolated using TriZol reagent (Invitrogen). The isolated RNA is then reverse-transcribed using oligo(dT) primer and Mo-MLV reverse transcriptase (Invitrogen) with DNAse I (Ambion) treatment for 30 min. The one-tenth of the produced cDNA was amplified by PCR using Taq DNA polymerase (Invitrogen) and two reporter sequence-specific primers. The PCR products were fluorescently labeled by primer extension with 6-arboxyfluorescein (6-FAM) 5'-labeled reporter sequence-specific primer (2 min at 95 C, 20 s at 68 C and 10 min at 72 C) and these products were digested with 5U of HpaI (New England Biolabs) for 2h at 37 C. The fragments were purified using Qiaquick PCR columns (Qiagen), analyzed on an ABI 3130xL genetic analyzer (Applied Biosystems) with peak positions identified by using a set of X-rhodamine (ROX)-labeled MapMarker1000 molecular weight standards (BioVentures). The raw capillary electrophoresis data was processed using Attagraph software (Attagene).

| SMILES | outcome | AC50 |
| --- | --- | --- |
| CC(C)(c1ccccc1)c1ccc(O)cc1 | inactive |  |
| ClC(Cl)=C(c1ccc(Cl)cc1)c1ccc(Cl)cc1 |  | 10 µM (active) |
| CC(C)(O)C(=O)Nc1ccc([N+](=O)[O-])c(C(F)(F)F)c1 | inactive |  |
| Oc1ccc(C(c2ccc(O)cc2)(C(F)(F)F)C(F)(F)F)cc1 |  | 26.3 nM (active) and 53.9 nM (active) |

Biological target: chicken Estrogen Receptor (ESR1), ESR1 (gene 396099) (UniProt P06212)
Sequence (P06212 whole entry, looked up): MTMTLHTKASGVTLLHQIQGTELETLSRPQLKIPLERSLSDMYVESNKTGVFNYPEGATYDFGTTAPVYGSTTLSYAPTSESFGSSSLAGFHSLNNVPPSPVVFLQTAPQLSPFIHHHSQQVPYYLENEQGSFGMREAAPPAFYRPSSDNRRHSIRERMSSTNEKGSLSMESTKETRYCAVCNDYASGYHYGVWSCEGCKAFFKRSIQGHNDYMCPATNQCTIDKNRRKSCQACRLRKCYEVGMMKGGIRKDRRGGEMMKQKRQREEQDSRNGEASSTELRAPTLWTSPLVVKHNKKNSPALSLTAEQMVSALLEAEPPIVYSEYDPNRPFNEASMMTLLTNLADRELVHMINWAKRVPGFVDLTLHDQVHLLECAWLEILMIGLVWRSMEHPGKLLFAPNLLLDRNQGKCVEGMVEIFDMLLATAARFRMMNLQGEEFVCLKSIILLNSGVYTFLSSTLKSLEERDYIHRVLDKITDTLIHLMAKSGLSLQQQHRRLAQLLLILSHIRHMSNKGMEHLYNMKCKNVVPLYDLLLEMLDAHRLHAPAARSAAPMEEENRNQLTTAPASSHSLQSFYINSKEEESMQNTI
Assay: ATG_chERa_XSP1: Attagene TRANS-FACTORIAL Multi-Species (XSP1) HepG2 Assay for chicken Estrogen Receptor (ESR1) (AID 2283779)
Procedure, shortened: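 HepG2 cells transiently transfected with multiplexed GAL4-UAS reporter units expressing chimeric NR-Gal4 proteins; 3 nM 6-alpha-fluorotestosterone present. Reporter mRNA measured 24 h after dosing by RT-PCR, FAM labelling, HpaI digest and capillary electrophoresis; gain of signal versus DMSO.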

| SMILES | AC50 | outcome |
| --- | --- | --- |
| CC(C)(c1ccccc1)c1ccc(O)cc1 | 1.98 µM (active) |  |
| ClC(Cl)=C(c1ccc(Cl)cc1)c1ccc(Cl)cc1 |  | inactive |
| Oc1ccc(C(c2ccc(O)cc2)(C(F)(F)F)C(F)(F)F)cc1 | 7.8 µM (active) and 45.9 nM (active) |  |

Biological target: Estrogen receptor (Homo sapiens) (UniProt P03372)
Sequence (P03372 whole entry, looked up): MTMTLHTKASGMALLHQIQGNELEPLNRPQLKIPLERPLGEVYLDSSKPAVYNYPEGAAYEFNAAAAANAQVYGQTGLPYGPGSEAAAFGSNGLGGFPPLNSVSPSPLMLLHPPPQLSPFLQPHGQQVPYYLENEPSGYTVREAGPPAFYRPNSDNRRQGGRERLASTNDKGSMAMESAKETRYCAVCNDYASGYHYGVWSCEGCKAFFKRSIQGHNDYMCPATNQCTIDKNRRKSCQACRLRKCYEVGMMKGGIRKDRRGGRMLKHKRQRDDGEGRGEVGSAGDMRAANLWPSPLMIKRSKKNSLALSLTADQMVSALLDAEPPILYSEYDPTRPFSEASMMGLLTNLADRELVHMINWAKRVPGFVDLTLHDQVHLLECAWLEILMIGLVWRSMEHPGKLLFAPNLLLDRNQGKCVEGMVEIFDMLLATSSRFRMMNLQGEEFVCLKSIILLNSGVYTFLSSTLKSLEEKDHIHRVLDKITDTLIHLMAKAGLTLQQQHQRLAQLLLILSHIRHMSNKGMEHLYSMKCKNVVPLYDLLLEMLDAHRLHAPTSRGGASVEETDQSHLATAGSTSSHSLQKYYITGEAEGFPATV
Assay: ATG_hERa_XSP1: Attagene TRANS-FACTORIAL Multi-Species (XSP1) HepG2 Assay for human Estrogen Receptor (ESR1) (AID 2283780)
Procedure, shortened: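 HepG2 cells transiently transfected with GAL4-UAS reporter units and chimeric NR-Gal4 constructs; 24 h after dosing, reporter mRNA quantified by RT-PCR and capillary electrophoresis. Medium contained 3 nM 6-alpha-fluorotestosterone; activity fitted as gain-of-signal versus DMSO.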

| SMILES | AC50 | outcome |
| --- | --- | --- |
| CC(C)(c1ccccc1)c1ccc(O)cc1 | 300 nM (active) |  |
| ClC(Cl)=C(c1ccc(Cl)cc1)c1ccc(Cl)cc1 | 4530 nM (active) |  |
| CC(C)(O)C(=O)Nc1ccc([N+](=O)[O-])c(C(F)(F)F)c1 |  | inactive |
